Reference: PubChem BioAssay (Tox21)
“And” between values parts separate entries of the source, which are not always exact repeats. Equal entries are not always repeated. Results filed as inconclusive are left out. A call without a number means that no potency is given here. More than one record can exist for a structure, and the calls need not agree. The source made the active and inactive calls. Unless noted, the call rests on the fitted dose curve; in most records, active means well fitted curve in the direction sought with a large enough effect in the repeat runs; inconclusive means weak or mixed curves; inactive means no such curve, though single readings can be large; an effect the other way counts as inactive or inconclusive.

Tests used:
[1] = qHTS assay to identify small molecule agonists of the estrogen receptor alpha (ER-alpha) signaling pathway in the presence of an antagonist - cell viability counter screen (AID 1259386);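 further: cells exposed to compounds for 22 h at 37 °C before the viability read; nearly all actives have a fitted effect of over 30% in size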; further: potency means the concentration at half of the fitted maximal effect
In short: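 Using estrogen-depleted VM7Luc4E2 cells, the 15-concentration compound series was applied together with 10.0nM ICI-182,780 and incubated 22hr at 37C/5% CO2. Cell viability was then scored by CellTiter-Fluor.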

[2] = molecular target: Progesterone receptor (Homo sapiens) (UniProt P06401); assay: qHTS assay to identify small molecule antagonists of the progesterone receptor (PR) signaling pathway (AID 1346795; active means well fitted inhibition curve with a large enough effect in the signal ratio in the repeat runs, not every such curve was filed as active; the % refers to the signal ratio; further: potency means the concentration at half of the fitted maximal effect)
Progesterone receptor (Homo sapiens), sequence (P06401 whole entry, looked up): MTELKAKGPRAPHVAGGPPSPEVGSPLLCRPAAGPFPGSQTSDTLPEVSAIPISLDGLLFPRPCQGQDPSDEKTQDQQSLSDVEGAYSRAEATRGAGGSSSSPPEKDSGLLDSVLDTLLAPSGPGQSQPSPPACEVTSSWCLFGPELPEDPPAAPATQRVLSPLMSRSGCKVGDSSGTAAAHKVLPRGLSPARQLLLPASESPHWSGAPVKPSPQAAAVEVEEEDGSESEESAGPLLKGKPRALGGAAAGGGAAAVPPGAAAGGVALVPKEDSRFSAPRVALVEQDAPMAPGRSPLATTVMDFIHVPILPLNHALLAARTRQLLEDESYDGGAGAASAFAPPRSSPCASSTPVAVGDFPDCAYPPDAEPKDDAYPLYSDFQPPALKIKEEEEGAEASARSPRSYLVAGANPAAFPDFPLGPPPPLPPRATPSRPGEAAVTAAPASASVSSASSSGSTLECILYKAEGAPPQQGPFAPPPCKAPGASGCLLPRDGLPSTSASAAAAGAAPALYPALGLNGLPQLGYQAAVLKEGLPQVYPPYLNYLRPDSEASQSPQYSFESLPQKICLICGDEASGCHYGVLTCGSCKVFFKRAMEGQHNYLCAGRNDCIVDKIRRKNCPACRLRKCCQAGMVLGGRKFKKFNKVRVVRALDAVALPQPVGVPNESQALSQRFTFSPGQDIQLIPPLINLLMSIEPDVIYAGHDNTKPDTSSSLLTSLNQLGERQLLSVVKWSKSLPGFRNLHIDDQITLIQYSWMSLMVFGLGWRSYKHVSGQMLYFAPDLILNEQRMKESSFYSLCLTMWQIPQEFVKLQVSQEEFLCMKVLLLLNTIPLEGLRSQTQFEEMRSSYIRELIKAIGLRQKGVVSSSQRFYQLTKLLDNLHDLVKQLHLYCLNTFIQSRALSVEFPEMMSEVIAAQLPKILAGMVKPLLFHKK
In short: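 Inhibition of R5020-induced (1 nM final) beta-lactamase reporter signal in PR-UAS-bla HEK293T cells was scored by FRET fluorescence after overnight (16 hr) compound treatment.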

[3] = qHTS assay to identify small molecule antagonists of the progesterone receptor (PR) signaling pathway - cell viability counter screen (AID 1346798); further: nearly all actives have a fitted effect of over 50% in size; further: potency means the concentration at half of the fitted maximal effect
In short: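 ATP content as viability readout: CellTiter-Glo luminescence, 30 min room temperature, in PR-UAS-bla HEK293T cells after 16 hr compound/R5020 treatment at 37C and 5% CO2.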

[4] = qHTS assay to identify small molecule antagonists of the TGF-beta/Smad signaling pathway - cell viability counter screen (AID 1346824); further: nearly all actives have a fitted effect of over 50% in size; further: potency means the concentration at half of the fitted maximal effect
In short: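 SBE-bla HEK 293T cells, incubated overnight, then compound plus 0.25 ng/mL TGF-beta1 (stock added) for 5 hr at 37 C. Viability was read in the same wells by CellTiter-Glo luminescence after 30 min at room temperature.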

[5] = qHTS assay to identify small molecule agonists of the TGF-beta/Smad signaling pathway - cell viability counter screen (AID 1346829); further: nearly all actives have a fitted effect of over 45% in size; further: potency means the concentration at half of the fitted maximal effect
In short: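 Here the cytotoxicity of library compounds is measured in SBE-bla HEK 293T cells treated for 5 hr, using CellTiter-Glo added to wells already read for the beta-lactamase reporter.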

[6] = qHTS assay to identify small molecule agonists of the TGF-beta/Smad signaling pathway (AID 1346859; active means well fitted activation curve with a large enough effect in the signal ratio in the repeat runs, not every such curve was filed as active; the % refers to the signal ratio; further: series mostly up to about 77 µM)
In short: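 Stable Smad binding element-beta-lactamase HEK 293T cells; 5 hr compound exposure at 37 C under 5% CO2; 2 hr room-temperature substrate step; fluorescence excited at 405 nm, collected at 460 nm and 530 nm.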

[7] = molecular target: Thyrotropin-releasing hormone receptor (Homo sapiens) (UniProt P34981); assay: qHTS assay to identify small molecule antagonists of the thyrotropin-releasing hormone receptor (TRHR) signaling pathway (AID 1346877; active means well fitted inhibition curve with a large enough effect in the repeat runs, not every such curve was filed as active; further: series mostly up to about 51 µM)
Thyrotropin-releasing hormone receptor (Homo sapiens), sequence (P34981 whole entry, looked up): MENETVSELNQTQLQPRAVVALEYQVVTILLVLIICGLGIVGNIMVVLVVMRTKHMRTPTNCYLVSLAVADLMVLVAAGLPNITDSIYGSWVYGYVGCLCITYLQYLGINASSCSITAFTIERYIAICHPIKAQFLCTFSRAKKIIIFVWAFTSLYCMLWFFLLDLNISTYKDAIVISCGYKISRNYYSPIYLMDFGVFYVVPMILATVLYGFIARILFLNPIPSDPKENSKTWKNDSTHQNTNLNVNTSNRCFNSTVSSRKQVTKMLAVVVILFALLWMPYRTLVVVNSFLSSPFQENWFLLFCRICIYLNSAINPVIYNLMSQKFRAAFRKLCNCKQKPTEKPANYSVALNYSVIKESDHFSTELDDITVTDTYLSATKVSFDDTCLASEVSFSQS
In short: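 Calcium signal in dye-loaded TRHR/HEK293 cells; compounds added 5 min before TRH (1 nM final); fluorescence monitored 3 min at 1 s steps.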

[8] = molecular target: Thyrotropin-releasing hormone receptor (Homo sapiens) (UniProt P34981); assay: qHTS assay to identify small molecule agonists of the thyrotropin-releasing hormone receptor (TRHR) signaling pathway (AID 1346891; calls by dose curve;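 further: HEK293 cells expressing TRHR with calcium dye readout; series mostly up to about 58 µM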)
In short: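 In 1536-format, 1500 TRHR-Hek293 cells per well grew 18 h, took up calcium dye for 2 h at 37 °C, received compound, and were read kinetically; 15-point titrations, triplicates.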

[9] = Human pregnane X receptor (PXR) small molecule agonists, qHTS cell viability counter screen (AID 1346977); further: nearly all actives have a fitted effect of over 50% in size; further: potency means the concentration at half of the fitted maximal effect
In short: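 Readout is CellTiter-Fluor fluorescence from PXR-Luc HepG2 cells. Plated cells rested 5hr, then were treated with compounds for 24hr at 37C and 5% CO2, with reagent present during the last hour.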

[10] = Caspase-3/7 induction in HepG2 cells by small molecules, qHTS assay (AID 1346978); further: nearly all actives have a fitted effect of over 15% in size; further: potency means the concentration at half of the fitted maximal effect
In short: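 Wild-type HepG2 cells, 2,000/well, settled 5 hr at 37 C and 5% CO2, then compound-treated for 17 hr; caspase-3/7 activity read by luminescent Caspase-Glo 3/7 after 30 min at room temperature.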

[11] = Caspase-3/7 induction in CHO-K1 cells by small molecules, qHTS cell viability counter screen (AID 1346979); further: nearly all actives have a fitted effect of over 35% in size; further: potency means the concentration at half of the fitted maximal effect
In short: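 To flag cytotoxic compounds, treated CHO-K1 wild-type cells were given CellTiter-Fluor at 16hr and read fluorescently after 1hr at 37C; the caspase-3/7 luminescence was measured in these same wells.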

[12] = Caspase-3/7 induction in CHO-K1 cells by small molecules, qHTS assay (AID 1346980); further: nearly all actives have a fitted effect of over 15% in size; further: potency means the concentration at half of the fitted maximal effect
In short: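 Wild-type CHO-K1 cells exposed to compounds for 17hr at 37 C, 5% CO2. Caspase-3/7 activity then measured by Caspase-Glo 3/7 luminescence after 30min at room temperature.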

[13] = Caspase-3/7 induction in HepG2 cells by small molecules, qHTS cell viability counter screen (AID 1346981); further: nearly all actives have a fitted effect of over 30% in size; further: potency means the concentration at half of the fitted maximal effect
In short: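 After a 5-hr attachment period at 37 C and 5% CO2, wild-type HepG2 cells received compounds in DMSO. Sixteen hours later CellTiter-Fluor was dispensed and the fluorescent signal quantified after a further hour.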

[14] = molecular target: Acetylcholinesterase (Homo sapiens) (UniProt P22303); assay: Acetylcholinesterase (AChE) small molecule antagonists: colormetric cell-based qHTS assay (AID 1347395; calls by dose curve; further: nearly all actives have a fitted effect of over 30% in size; further: potency means the concentration at half of the fitted maximal effect)
Acetylcholinesterase (Homo sapiens), sequence (P22303 whole entry, looked up): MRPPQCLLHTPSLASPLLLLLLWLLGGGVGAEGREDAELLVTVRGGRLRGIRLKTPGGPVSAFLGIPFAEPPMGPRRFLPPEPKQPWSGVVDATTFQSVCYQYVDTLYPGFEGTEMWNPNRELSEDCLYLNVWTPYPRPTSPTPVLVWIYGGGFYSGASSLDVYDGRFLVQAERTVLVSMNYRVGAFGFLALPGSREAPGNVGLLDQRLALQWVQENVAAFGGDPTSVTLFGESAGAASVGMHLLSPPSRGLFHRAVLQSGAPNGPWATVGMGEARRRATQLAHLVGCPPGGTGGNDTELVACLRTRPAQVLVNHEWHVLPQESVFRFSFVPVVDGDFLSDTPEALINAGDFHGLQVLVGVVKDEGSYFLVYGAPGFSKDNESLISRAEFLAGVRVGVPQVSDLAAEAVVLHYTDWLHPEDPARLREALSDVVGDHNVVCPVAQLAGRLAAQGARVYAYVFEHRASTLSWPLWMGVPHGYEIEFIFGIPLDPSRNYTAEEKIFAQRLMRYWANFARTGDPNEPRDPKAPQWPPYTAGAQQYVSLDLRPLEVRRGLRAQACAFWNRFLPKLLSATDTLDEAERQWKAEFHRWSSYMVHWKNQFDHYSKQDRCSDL
In short: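 Neuroblastoma line SH-SY5Y supplied the enzyme; cells were preincubated with compound for 30 min at 37 C and 5% CO2. Acetylthiocholine with DTNB was then added for 90 min at 37 C, and thiocholine was measured by colour.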

[15] = molecular target: Progesterone receptor (Homo sapiens) (UniProt P06401); assay: qHTS assay to identify small molecule agonists of the progesterone receptor (PR) signaling pathway (AID 1346784; calls by dose curve; further: nearly all actives have a fitted effect of over 30% in size)
In short: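 Using charcoal-stripped serum (2%) to limit endogenous steroids, PR-UAS-bla HEK 293T cells received compounds for 16 hr at 37C after 6 hr plating; beta-lactamase FRET fluorescence was recorded following 2 hr substrate loading at room temperature.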

[16] = qHTS assay to identify small molecule agonists of the progesterone receptor (PR) signaling pathway - cell viability counter screen (AID 1346799; calls by dose curve; further: nearly all actives have a fitted effect of over 45% in size; further: potency means the concentration at half of the fitted maximal effect)
In short: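 Cytotoxicity in PR-bla HEK293T cells: 16 h compound, 37C; CellTiter-Glo added post-FRET read; luminescence after 30 min RT.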

[17] = molecular target: Nuclear receptor subfamily 1 group I member 2 (Homo sapiens) (UniProt O75469); assay: Human pregnane X receptor (PXR) small molecule agonists, qHTS assay (AID 1346982); further: nearly all actives have a fitted effect of over 35% in size; further: potency means the concentration at half of the fitted maximal effect
Nuclear receptor subfamily 1 group I member 2 (Homo sapiens), sequence (O75469 whole entry, looked up): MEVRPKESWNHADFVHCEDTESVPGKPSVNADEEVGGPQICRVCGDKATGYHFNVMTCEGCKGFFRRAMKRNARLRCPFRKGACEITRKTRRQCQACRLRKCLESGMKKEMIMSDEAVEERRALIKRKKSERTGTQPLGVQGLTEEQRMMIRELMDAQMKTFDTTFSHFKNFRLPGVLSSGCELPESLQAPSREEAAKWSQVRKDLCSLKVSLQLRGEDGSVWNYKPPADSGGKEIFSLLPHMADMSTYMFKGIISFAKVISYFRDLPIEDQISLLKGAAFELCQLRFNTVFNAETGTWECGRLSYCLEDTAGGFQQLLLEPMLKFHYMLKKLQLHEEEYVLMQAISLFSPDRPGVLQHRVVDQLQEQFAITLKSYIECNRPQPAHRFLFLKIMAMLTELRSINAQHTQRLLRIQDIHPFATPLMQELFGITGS
In short: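 Tox21 qHTS; PXR-Luc HepG2; compounds pinned from DMSO; 24 hr, 37 C; ONE-Glo luciferase detection, 30 min room temperature.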

[18] = molecular target: Nuclear receptor subfamily 1 group I member 2 (Homo sapiens) (UniProt O75469); assay: CYP3A4 induction through human pregnane X receptor (PXR) by small molecules, qHTS assay (AID 1346984); further: nearly all actives have a fitted effect of over 40% in size; further: potency means the concentration at half of the fitted maximal effect
In short: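 Cells (DPX-2; HepG2 with PXR element plus CYP3A4-promoter luciferase) settled 5hr, then were treated 24hr at 37C. A 3hr, 3uM-final Luciferin-IPA step preceded luminescence measurement with One-Glo.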

[19] = molecular target: Nuclear receptor subfamily 1 group I member 2 (Rattus norvegicus) (UniProt Q9R1A7); assay: Rat pregnane X receptor (rPXR) activation by small molecules, qHTS assay (AID 1346983); settings: rPXR luciferase reporter cells, One-Glo luminescence, 24 h; stronger effect = higher value; further: nearly all actives have a fitted effect of over 20% in size
Nuclear receptor subfamily 1 group I member 2 (Rattus norvegicus), sequence (Q9R1A7 whole entry, looked up): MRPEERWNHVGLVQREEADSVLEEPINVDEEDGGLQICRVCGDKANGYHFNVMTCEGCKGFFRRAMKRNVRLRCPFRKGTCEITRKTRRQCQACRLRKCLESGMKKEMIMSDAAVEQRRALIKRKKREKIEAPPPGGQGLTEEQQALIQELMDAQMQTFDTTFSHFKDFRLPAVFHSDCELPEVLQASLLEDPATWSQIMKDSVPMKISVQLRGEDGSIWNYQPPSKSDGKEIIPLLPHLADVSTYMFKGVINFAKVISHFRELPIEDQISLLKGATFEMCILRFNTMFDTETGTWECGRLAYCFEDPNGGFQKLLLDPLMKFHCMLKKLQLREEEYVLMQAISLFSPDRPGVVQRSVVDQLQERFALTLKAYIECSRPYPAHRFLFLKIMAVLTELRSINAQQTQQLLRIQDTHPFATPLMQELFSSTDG
In short: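 Cell-based rPXR activation assay: rPXR cells, 2,000 per well, rested 5hr at 37 C, then exposed to compounds in DMSO for 24 hr at 37 C. Luciferase activity read by One-Glo luminescence after 30 min at room temperature.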

[20] = molecular target: Nuclear receptor subfamily 1 group I member 2 (Homo sapiens) (UniProt O75469); assay: Human pregnane X receptor (PXR) activation by small molecules, qHTS assay (AID 1346985); further: nearly all actives have a fitted effect of over 40% in size
In short: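 DPX-2 cells (HepG2 co-transfected with a PXR response element and a CYP3A4-promoter luciferase construct) were seeded at 2,000 per well, rested 5 hr at 37C, then exposed to DMSO-dissolved compounds for 24 hr. Activation was read as luciferase luminescence.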

| SMILES | Potency [1] | Potency [2] | Potency [3] | Potency [4] | Potency [5] | Potency [6] | Potency [7] | outcome [8] | Potency [9] | Potency [10] | Potency [11] | Potency [12] | Potency [13] | Potency [14] | Potency [15] | Potency [16] | Potency [17] | Potency [18] | max activation [19] | outcome [20] |
| --- | --- | --- | --- | --- | --- | --- | --- | --- | --- | --- | --- | --- | --- | --- | --- | --- | --- | --- | --- | --- |
| C[C@]12CCC(=O)C=C1CC[C@@H]1[C@@H]2CC[C@@]2(C)[C@H]1CC[C@]2(C)O | inactive | inactive | inactive | inactive | inactive | inactive | inactive | inactive | inactive | inactive | 50.4 µM (active) | inactive | inactive | inactive | – | – | – | – | – | – |
| ClC(Cl)(Cl)c1ccccc1 | inactive | inactive | inactive | inactive | inactive | inactive | – | – | inactive | inactive | inactive | inactive | inactive | inactive | inactive | inactive | – | – | – | – |
| COc1ccc(C=O)cc1OC | inactive | – | – | inactive | inactive | inactive | inactive | inactive | inactive | inactive | inactive | inactive | inactive | inactive | inactive | inactive | – | – | – | – |
| CCCCCCCC[N+](C)(CCCCCCCC)CCCCCCCC | 21.6 µM (active) and 6.87 µM (active) and 30.6 µM (active) | – | 30.6 µM (active) | 15.5 µM (active) and 49 µM (active) | 49 µM (active) | – | – | – | 30.6 µM (active) and 5.45 µM (active) and 13.7 µM (active) | 54.4 µM (active) and 15.4 µM (active) | 13.7 µM (active) and 4.86 µM (active) and 6.11 µM (active) | 12.2 µM (active) and 13.7 µM (active) | 61 µM (active) and 15.4 µM (active) and 21.7 µM (active) | inactive | inactive | – | 12.2 µM (active) and 2.44 µM (active) | – | – | – |
| CCOP(=S)(OCC)SCn1c(=O)oc2cc(Cl)ccc21 | inactive | – | inactive | inactive | inactive | inactive | inactive | inactive | inactive | inactive | 73.6 µM (active) | inactive | inactive | – | inactive | inactive | 32.9 µM (active) and 34.4 µM (active) | – | – | – |
| CC(C)Nc1ccc(Nc2ccccc2)cc1 | 60.9 µM (active) | 30.5 µM (active) and 27.3 µM (active) | – | inactive | inactive | inactive | inactive | inactive | 20 µM (active) and 27.3 µM (active) | inactive | 24.2 µM (active) and 38.6 µM (active) | inactive | 38.4 µM (active) and 61.1 µM (active) | inactive | – | – | – | 14.1 µM (active) | – | – |
| CCCCCCCCCC(CC)c1ccc(S(=O)(=O)O)cc1 (stereo not drawn) | inactive | – | 30.9 µM (active) and 29.8 µM (active) and 27.3 µM (active) | inactive | inactive | inactive | – | – | inactive | inactive | 61.8 µM (active) and inactive and 52.9 µM (active) | inactive | inactive | inactive | – | 27 µM (active) [middle of 4 runs] | – | inactive | -0.486% (inactive) | inactive |
| O=[N+]([O-])c1ccc(Cl)c([N+](=O)[O-])c1 | 31.1 µM (active) and 27.3 µM (active) | 24.3 µM (active) | 31.1 µM (active) and 27.3 µM (active) | 55.8 µM (active) and 34.7 µM (active) | 24.5 µM (active) | – | inactive | inactive | 31.6 µM (active) and 21.7 µM (active) | inactive | 6.96 µM (active) and 12.2 µM (active) | inactive | 55.3 µM (active) and 48.6 µM (active) | 64.3 µM (active) and 63.3 µM (active) | – | 27.7 µM (active) and 27.3 µM (active) | 9.84 µM (active) and 15.4 µM (active) | – | – | – |
| CCC[CH2][Sn]([Cl])([CH2]CCC)[CH2]CCC | 10.9 µM (active) and 30.6 µM (active) | – | 1.73 µM (active) and 3.44 µM (active) | 1.38 µM (active) and 2.19 µM (active) | 1.55 µM (active) and 977 nM (active) | – | – | – | 562 nM (active) and 433 nM (active) | 1.73 µM (active) and 2.73 µM (active) | 194 nM (active) and 344 nM (active) | 274 nM (active) and 545 nM (active) | 1.94 µM (active) and 4.33 µM (active) | inactive | – | 1.73 µM (active) and 2.17 µM (active) | 487 nM (active) and inactive | – | – | – |
| Cn1c(-c2ccccc2)cc(-c2ccccc2)[n+]1C | – | inactive | inactive | inactive | inactive | inactive | inactive | inactive | inactive | inactive | inactive | inactive | inactive | – | inactive | inactive | inactive | – | – | – |
| CC(C)=CC1C(C(=O)OCN2C(=O)C3=C(CCCC3)C2=O)C1(C)C (stereo not drawn) | inactive | inactive | inactive | inactive | inactive | – | inactive | inactive | inactive | inactive | inactive | inactive | inactive | inactive | inactive | – | 61.1 µM (active) and 29.8 µM (active) | 12.6 µM (active) | -0.665% (inactive) | – |
| CC1(C)C(C(=O)OC(C#N)c2cccc(Oc3ccccc3)c2)C1(C)C (stereo not drawn) | inactive | 24.5 µM (active) | inactive | inactive | inactive | inactive | inactive | inactive | inactive | inactive | inactive | inactive | inactive | inactive | inactive | – | 15.5 µM (active) | – | – | – |
